Experimental data published in PubChem BioAssay AID1159580 (chemical genetic matrix, 2015).
Values joined by “and” are separate entries in the source; they are usually repeats but may differ in a detail not shown here. Equal values may be shown once. The campaign covered roughly 5,500 compounds. About 2,000 (36%) were called active. Roughly 18% stayed inconclusive and do not appear here. Rule as the data show it: active = normalized growth mostly below about 0.91 (no sharp cut-off); inconclusive = no clear call, values can overlap the other calls; inactive = mostly above about 0.92. This is one part of the list.

Assay: chemical genetic growth profiling, strain panel (AID 1159580);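 also: tested at 20 µM; growth read once vehicle control cultures reached saturation at 30 °C; 1 = growth at the plate median or of vehicle wells; lower values mean less growth of the strain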
Conditions: S. cerevisiae deletion strains, growth OD

Measured: normalized growth

COC(=O)c1c(OC)cc2c(c1C)Oc1c(Cl)c(O)c(Cl)c(C)c1C(=O)O2
active: locus YAL013W, strain DEP1, hits give low values 0.879 | locus YBR229C, strain ROT2, hits give low values 0.909 | locus YDR150W, strain NUM1, hits give low values 0.896 | locus YDR162C, strain NBP2, hits give low values 0.82 | locus YDR502C, strain sam2, hits give low values 0.919 | locus YIR030C, strain dcg1, hits give low values 0.925 | locus YJL134W, strain LCB3, hits give low values 0.922 | locus YJL168C, strain set2, hits give low values 0.931
inactive: locus YAL021C, strain ccr4, hits give low values 0.99 | locus YAL026C, strain drs2, hits give low values 0.99 | locus YAL030W, strain snc1, hits give low values 0.977 | locus YBL061C, strain skt5, hits give low values 0.993 | locus YBR009C, strain hhf1, hits give low values 0.993 | locus YBR021W, strain FUR4, hits give low values 1.02 | locus YBR023C, strain chs3, hits give low values 0.988 | locus YBR171W, strain sec66, hits give low values 0.985 | locus YBR231C, strain swc5, hits give low values 0.989 | locus YBR279W, strain paf1, hits give low values 0.992 | locus YCL011C, strain gbp2, hits give low values 0.986 | locus YCL016C, strain dcc1, hits give low values 0.99 | locus YCL029C, strain bik1, hits give low values 0.925 | locus YCL069W, strain vba3, hits give low values 1 | locus YCR088W, strain abp1, hits give low values 0.975 | locus YDL005C, strain med2, hits give low values 1 | locus YDL035C, strain GPR1, hits give low values 0.906 | locus YDL040C, strain nat1, hits give low values 0.98 | locus YDL074C, strain BRE1, hits give low values 0.838 | locus YDL101C, strain DUN1, hits give low values 0.912 | locus YDL134C, strain PPH21, hits give low values 0.935 | locus YDL185W, strain tfp1, hits give low values 0.937 | locus YDL192W, strain arf1, hits give low values 0.949 | locus YDR001C, strain nth1, hits give low values 0.986 | locus YDR069C, strain doa4, hits give low values 0.968 | locus YDR101C, strain arx1, hits give low values 0.965 | locus YDR137W, strain rgp1, hits give low values 0.946 | locus YDR159W, strain sac3, hits give low values 0.963 | locus YDR195W, strain ref2 1.09 | locus YDR297W, strain sur2, hits give low values 0.981 | locus YDR318W, strain mcm21, hits give low values 0.924 | locus YDR334W, strain swr1, hits give low values 1.01 | locus YDR335W, strain msn5, hits give low values 1 | locus YDR388W, hits give low values 0.947 | locus YDR392W, strain spt3, hits give low values 0.965 | locus YEL003W, strain gim4, hits give low values 0.986 | locus YEL037C, strain rad23, hits give low values 0.991 | locus YEL061C, strain CIN8 (second series), hits give low values 0.988 | locus YEL061C, strain CIN8, hits give low values 0.931 | locus YER015W, strain faa2, hits give low values 0.991 | locus YER016W, strain bim1, hits give low values 0.988 | locus YER110C, hits give low values 0.929 | locus YER111C, strain swi4, hits give low values 0.991 | locus YER155C, strain BEM2 (second series), hits give low values 0.997 | locus YER155C, strain BEM2, hits give low values 0.949 | locus YER167W, strain BCK2, hits give low values 0.932 | locus YFR010W, strain ubp6, hits give low values 0.982 | locus YGL078C, strain dbp3, hits give low values 1 | locus YGL086W, strain mad1, hits give low values 0.954 | locus YGL167C, strain pmr1, hits give low values 0.954 | locus YGL173C, strain kem1, hits give low values 0.985 | locus YGL227W, strain vid30, hits give low values 0.991 | locus YGL240W, strain doc1, hits give low values 0.993 | locus YGL248W, strain PDE1, hits give low values 0.932 | locus YGL253W, strain hxk2, hits give low values 0.997 | locus YGR078C, strain PAC10, hits give low values 0.886 | locus YGR135W, strain pre9, hits give low values 0.917 | locus YGR229C, strain SMI1, hits give low values 0.852 | locus YGR252W, strain gcn5, hits give low values 1.04 | locus YHR013C, strain ard1, hits give low values 1.03 | locus YHR027C, strain rpn1, hits give low values 0.997 | locus YHR030C, strain SLT2, hits give low values 0.951 and 0.911 | locus YHR079C, strain IRE1 (second series), hits give low values 0.943 | locus YHR079C, strain IRE1, hits give low values 0.939 | locus YHR094C, strain hxt1, hits give low values 0.948 | locus YHR129C, strain ARP1, hits give low values 0.955 | locus YHR142W, strain chs7, hits give low values 0.994 | locus YHR200W, strain rpn10, hits give low values 0.938 | locus YIL066C, strain RNR3, hits give low values 0.899 | locus YIL073C, strain SPO22, hits give low values 0.969 | locus YIL125W, strain kgd1, hits give low values 0.986 | locus YJL092W, strain hpr5, hits give low values 0.98 | locus YJL095W, strain BCK1 (second series), hits give low values 1 | locus YJL095W, strain BCK1, hits give low values 0.903 and 0.92 | locus YJL115W, strain asf1, hits give low values 1 | locus YJL129C, strain trk1, hits give low values 0.949 | locus YJL154C, strain vps35, hits give low values 0.97 | locus YJL164C, strain tpk1, hits give low values 0.983 | locus YJL166W, strain qcr8, hits give low values 0.974 | locus YJL187C, strain SWE1 (second series), hits give low values 0.916 | locus YJL187C, strain SWE1, hits give low values 0.984 | locus YJR043C, strain POL32, hits give low values 0.977 | locus YJR066W, strain TOR1, hits give low values 0.867
